According to PubChem BioAssay (Tox21):
A number with no mark means an inactive call. Inconclusive results are not listed. Entries that show only a call come without a potency. Calls of active or inactive are those of the source. Unless noted, calls follow the shape of the dose curve; as a rule, active = well fitted curve in the direction sought with a large enough effect in the repeat runs; inconclusive = weak or mixed curves; inactive = no such curve, though single readings can be large; an effect the other way counts as inactive or inconclusive.

Key:
[1] = qHTS assay for small molecules that induce genotoxicity in human embryonic kidney cells expressing luciferase-tagged ATAD5 (AID 651632); also: nearly all actives have a fitted effect of over 15% in size
Method in brief: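 HEK293T cells carrying a luciferase reporter tagged to ATAD5 were exposed to compound or DMSO vehicle for 16 hr at 37C, 5% CO2. Amplite was added, and after 30 min at room temperature luciferase activity was read as a marker of ATAD5 induction.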

[2] = qHTS assay for small molecules that induce genotoxicity in human embryonic kidney cells expressing luciferase-tagged ATAD5 - cell viability (AID 651634; calls by dose curve; also: nearly all actives have a fitted effect of over 25% in size)
Method in brief: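 HEK293T cells expressing luciferase-tagged ATAD5 were exposed to compound or DMSO for 15.5 hr at 37C, 5% CO2. Viability was then read as live-cell protease activity by CellTiter-Fluor fluorescence after 30 min at 37C.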

[3] = qHTS assay for small molecule disruptors of the mitochondrial membrane potential - cell viability (AID 720634; calls by dose curve;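 also: human HepG2 liver cancer cells; series mostly up to about 83 µM; nearly all actives have a fitted effect of over 20% in size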)
Method in brief: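 HepG2 cells seeded overnight at 37 C, then exposed to compound or DMSO for 1 hr at 37 C, 5% CO2. m-MPI dye added, then CellTiter-Glo for 30 min at room temperature; viability read as ATP luminescence.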

[4] = qHTS assay for small molecule disruptors of the mitochondrial membrane potential (AID 720635); also: potency is read from the fitted curve at half-maximal effect
Method in brief: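 Mitochondrial membrane potential tracked with Mito-MPS dye, red aggregates (ex 540/em 590 nm) against green monomers (ex 490/em 535 nm). Compound treatment 1 hr at 37C, dye 30 min in HepG2.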

[5] = qHTS assay to test for compound auto fluorescence at 590 nm (red) in HepG2 cells (AID 720674)
Method in brief: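 Red autofluorescence (Ex/Em 540/590 nm, Rose Bengal sodium equivalents) was measured in HepG2 cells, 2,000 per well in MEM plus 10% FBS, plated overnight at 37 C. Readings were taken 1 hr after adding 23 nL compound or DMSO, at 37 C and 5% CO2.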

[6] = qHTS assay to test for compound auto fluorescence at 535 nm (green) in HepG2 cells (AID 720675)
[7] = qHTS assay to test for compound auto fluorescence at 460 nm (blue) in HEK293 cells (AID 720678)
Method in brief: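 HEK293 cells (2,000 per well, medium with 10% dialyzed FBS) attached for 4-5 hr at 37C, then received compound and stood overnight at 37C, 5% CO2. Blue fluorescence was read at Ex/Em 405/460 nm and expressed relative to triamterene.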

[8] = qHTS assay to test for compound auto fluorescence at 590 nm (red) in HEK293 cells (AID 720679)
Method in brief: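 HEK293 cells (2,000/well, medium with 10% dialyzed FBS) attached for 4-5 hr at 37C, received 23 nL compound and were incubated overnight at 37C, 5% CO2. Red fluorescence was then read at 540/590nm Ex/Em, referenced to Rose Bengal sodium.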

[9] = qHTS assay for small molecule agonists of the p53 signaling pathway - cell viability (AID 651633; calls by dose curve;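 also: p53RE-bla HCT reporter cells with a stable beta-lactamase p53 reporter; series mostly up to about 83 µM; nearly all actives have a fitted effect of over 30% in size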)
Method in brief: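 Viability counter-read: CellTiter-Glo luminescence (30 min, room temperature) in the same p53RE-bla plates. These plates had been exposed to compounds for 16 h at 37 C.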

Question: With `O=C(OCC(COC(=O)c1cccnc1)(COC(=O)c1cccnc1)COC(=O)c1cccnc1)c1cccnc1` as the compound, how does the Potency [1] read?
Answer: inactive

Question: And the Potency [2]?
Answer: inactive

Question: And the outcome [3]?
Answer: inactive

Question: And the Potency [4]?
Answer: inactive

Question: And the outcome [5]?
Answer: inactive

Question: And the outcome [6]?
Answer: inactive

Question: And the outcome [7]?
Answer: inactive

Question: What about the outcome [8] of the same compound?
Answer: inactive

Question: With `CC/C=C\CC1=C(C)CCC1=O` as the compound, how does the Potency [1] read?
Answer: inactive

Question: And the Potency [2]?
Answer: inactive

Question: What about the outcome [3] of the same compound?
Answer: inactive

Question: What about the outcome [5] of the same compound?
Answer: inactive

Question: And the outcome [6]?
Answer: inactive

Question: What about the outcome [7] of the same compound?
Answer: inactive

Question: What about the outcome [8] of the same compound?
Answer: inactive

Question: For `O=C(O)C(=O)Cc1ccccc1`, which Potency [1] is on record?
Answer: inactive

Question: What about the outcome [9] of the same compound?
Answer: inactive

Question: What about the Potency [2] of the same compound?
Answer: inactive

Question: What about the outcome [5] of the same compound?
Answer: inactive

Question: What about the outcome [6] of the same compound?
Answer: inactive

Question: What about the outcome [7] of the same compound?
Answer: inactive

Question: What about the outcome [8] of the same compound?
Answer: inactive

Question: What does the source list for `O=C(O)c1cc(Br)c(O)c(Br)c1`?
Answer: Potency [1]: inactive; outcome [9]: inactive; Potency [2]: inactive; Potency [4]: inactive; outcome [5]: inactive; outcome [6]: inactive; outcome [7]: inactive; outcome [8]: inactive

Question: Which Potency [1] does the source give for `CC(CN)CC(C)(C)CCN` (configuration not stated) here?
Answer: inactive

Question: What about the outcome [9] of the same compound?
Answer: inactive

Question: And the Potency [2]?
Answer: inactive

Question: And the Potency [4]?
Answer: inactive

Question: And the outcome [5]?
Answer: inactive

Question: What about the outcome [7] of the same compound?
Answer: inactive

Question: What about the outcome [8] of the same compound?
Answer: inactive

Question: With `CCN(C)C(=O)Oc1cccc([C@H](C)N(C)C)c1` as the compound, how does the Potency [1] read?
Answer: inactive

Question: And the Potency [2]?
Answer: inactive

Question: What about the outcome [3] of the same compound?
Answer: inactive

Question: What about the outcome [5] of the same compound?
Answer: inactive

Question: And the outcome [6]?
Answer: inactive

Question: What about the outcome [7] of the same compound?
Answer: inactive

Question: And the outcome [8]?
Answer: inactive

Question: Which results are given for `Nc1cccc(O)c1`?
Answer: Potency [1]: inactive; outcome [9]: inactive; outcome [5]: inactive; outcome [6]: inactive; outcome [7]: inactive

Question: For `CC(C)CCCC(C)(C)O`, which Potency [1] is on record?
Answer: inactive

Question: And the Potency [2]?
Answer: inactive

Question: What about the outcome [3] of the same compound?
Answer: inactive

Question: And the Potency [4]?
Answer: inactive

Question: What about the outcome [5] of the same compound?
Answer: inactive

Question: And the outcome [7]?
Answer: inactive

Question: And the outcome [8]?
Answer: inactive

Question: Which Potency [1] does the source give for `C=C(C)C(=O)OCCNC(C)(C)C` here?
Answer: inactive

Question: And the outcome [9]?
Answer: inactive

Question: What about the Potency [2] of the same compound?
Answer: inactive

Question: What about the Potency [4] of the same compound?
Answer: inactive

Question: What about the outcome [5] of the same compound?
Answer: inactive

Question: What about the outcome [7] of the same compound?
Answer: inactive

Question: For `Cc1ccccc1N=O`, which Potency [1] is on record?
Answer: inactive

Question: What about the Potency [2] of the same compound?
Answer: inactive

Question: What about the outcome [3] of the same compound?
Answer: inactive

Question: And the outcome [5]?
Answer: inactive

Question: And the outcome [6]?
Answer: inactive

Question: What about the outcome [7] of the same compound?
Answer: inactive

Question: What about the outcome [8] of the same compound?
Answer: inactive

Question: With `CCCCCCCCCCl` as the compound, how does the Potency [1] read?
Answer: inactive

Question: And the Potency [2]?
Answer: inactive

Question: What about the outcome [3] of the same compound?
Answer: inactive

Question: What about the Potency [4] of the same compound?
Answer: inactive

Question: And the outcome [5]?
Answer: inactive

Question: What about the outcome [7] of the same compound?
Answer: inactive

Question: What about the outcome [8] of the same compound?
Answer: inactive

Question: With `COc1nccnc1NS(=O)(=O)c1ccc(N)cc1` as the compound, how does the Potency [1] read?
Answer: inactive

Question: What about the outcome [9] of the same compound?
Answer: inactive

Question: And the Potency [2]?
Answer: inactive

Question: And the outcome [3]?
Answer: inactive

Question: And the outcome [5]?
Answer: inactive

Question: And the outcome [6]?
Answer: inactive

Question: What about the outcome [7] of the same compound?
Answer: inactive

Question: And the outcome [8]?
Answer: inactive

Question: Which Potency [1] does the source give for `CCOc1cc([N+](=O)[O-])c(OCC)cc1N1CCOCC1` here?
Answer: inactive

Question: And the outcome [9]?
Answer: inactive

Question: What about the outcome [3] of the same compound?
Answer: inactive

Question: What about the outcome [5] of the same compound?
Answer: inactive

Question: And the outcome [6]?
Answer: inactive

Question: What about the outcome [7] of the same compound?
Answer: inactive

Question: And the outcome [8]?
Answer: inactive

Question: Which Potency [1] does the source give for `CC1=C(C(=O)O)N2C(=O)[C@@H](NC(=O)[C@H](N)c3ccc(O)cc3)[C@H]2SC1` here?
Answer: inactive

Question: What about the Potency [2] of the same compound?
Answer: inactive

Question: And the outcome [3]?
Answer: inactive

Question: What about the Potency [4] of the same compound?
Answer: inactive

Question: And the fluorescence, relative to Rose Bengal [5]?
Answer: 0.188% [at 18.6 µM]

Question: What about the fluorescence, % of fluorescein control [6] of the same compound?
Answer: -0.0034% [at 18.6 µM]

Question: And the fluorescence, % of triamterene [7]?
Answer: 0.187% [at 18.6 µM]

Question: What about the fluorescence, % of fluorescent control [8] of the same compound?
Answer: -0.165% [at 18.6 µM]

Question: With `C[Si](C)=O` as the compound, how does the activation [1] read?
Answer: 0.434% [at 8.08 µM]

Question: What about the activity, negative = cytotoxicity [2] of the same compound?
Answer: 11.6% [at 8.08 µM]

Question: And the activity change, negative = cytotoxicity [3]?
Answer: 4.91% [at 8.08 µM]

Question: What about the fluorescence, relative to Rose Bengal [5] of the same compound?
Answer: -0.082% [at 9.17 µM]

Question: What about the fluorescence, % of fluorescein control [6] of the same compound?
Answer: 0.004% [at 9.17 µM]

Question: And the fluorescence, % of triamterene [7]?
Answer: -0.115% [at 9.17 µM]

Question: With `COc1ccc2c(c1OC)C(=O)O[C@@H]2[C@H]1c2c(cc3c(c2OC)OCO3)CCN1C` as the compound, how does the Potency [1] read?
Answer: inactive

Question: What about the outcome [9] of the same compound?
Answer: inactive

Question: And the outcome [3]?
Answer: inactive

Question: What about the Potency [4] of the same compound?
Answer: inactive

Question: And the outcome [5]?
Answer: inactive

Question: What about the outcome [6] of the same compound?
Answer: inactive

Question: What about the outcome [7] of the same compound?
Answer: inactive

Question: And the outcome [8]?
Answer: inactive

Question: What does the source list for `CC(C)(C)OC(=O)c1ccc(O)cc1`?
Answer: Potency [1]: inactive; outcome [9]: inactive; Potency [2]: inactive; Potency [4]: 21.7 µM (active); outcome [5]: inactive; outcome [6]: inactive; outcome [7]: inactive

Question: For `CCC(C)(CCC(C)C)C(=O)O` (configuration not stated), which Potency [1] is on record?
Answer: inactive

Question: What about the Potency [2] of the same compound?
Answer: inactive

Question: And the outcome [3]?
Answer: inactive

Question: And the outcome [5]?
Answer: inactive

Question: And the outcome [6]?
Answer: inactive

Question: What about the outcome [7] of the same compound?
Answer: inactive

Question: What about the outcome [8] of the same compound?
Answer: inactive

Question: Which results are given for `Cc1cccc(C)c1OCC(C)N` (configuration not stated)?
Answer: Potency [1]: inactive; outcome [9]: inactive; Potency [2]: inactive; outcome [5]: inactive; outcome [6]: inactive; outcome [7]: inactive; outcome [8]: inactive

Question: Which Potency [1] does the source give for `CCCOC(OCCC)OCCC` here?
Answer: inactive

Question: What about the Potency [2] of the same compound?
Answer: inactive

Question: And the outcome [3]?
Answer: inactive

Question: What about the outcome [5] of the same compound?
Answer: inactive

Question: What about the outcome [6] of the same compound?
Answer: inactive

Question: What about the outcome [7] of the same compound?
Answer: inactive

Question: What about the outcome [8] of the same compound?
Answer: inactive

Question: With `C[C@@H](Oc1ccc(CNC(=O)c2cccnc2Oc2ccc3c(c2)OCO3)c(F)c1)C(=O)O` as the compound, how does the Potency [1] read?
Answer: inactive

Question: What about the outcome [9] of the same compound?
Answer: inactive

Question: And the Potency [2]?
Answer: inactive

Question: And the outcome [5]?
Answer: inactive

Question: And the outcome [7]?
Answer: inactive

Question: And the outcome [8]?
Answer: inactive

Question: Which results are given for `COC(=O)CCCCCCCC(=O)OC`?
Answer: Potency [1]: inactive; outcome [9]: inactive; Potency [2]: inactive; outcome [3]: inactive; outcome [5]: inactive; outcome [7]: inactive; outcome [8]: inactive

Question: Which Potency [1] does the source give for `C[Si](C)(C)C` here?
Answer: inactive

Question: What about the outcome [9] of the same compound?
Answer: inactive

Question: What about the Potency [2] of the same compound?
Answer: inactive

Question: And the Potency [4]?
Answer: inactive

Question: And the outcome [5]?
Answer: inactive

Question: And the outcome [6]?
Answer: inactive

Question: What about the outcome [7] of the same compound?
Answer: inactive

Question: And the outcome [8]?
Answer: inactive
